# Laboratory results reported in ChEMBL document CHEMBL3988442, “University of Dundee, Small-Polar-MMV Screening Library” (2021).
# Out of some 69,000 compounds screened, about 1,000 (1.4%) showed an effect of 50% or more. This excerpt belongs to a sample that is enriched for strong results.
# Tested on: Leishmania donovani
# Test: Leishmania intramacrophage assay
# Format: functional, organism-based
# Parameters: scale not given: in the data most compounds retested in dose-response had high values
structure (smiles),measurement,setting,value
Cc1nccc([C@H]2C[C@@H]3CCN(C(=O)c4c(C)noc4C)C[C@H]3O2)n1,Percent Effect,"30.3 µM, […]",16.88%
Cc1ccccc1OCCSc1nnc(CC2CCS(=O)(=O)C2)n1C (stereo unspecified),Percent Effect,"30.3 µM, […]",22.12%
COCc1cc(N2CCOC(c3ccc(Cl)c(Cl)c3)C2)ncn1 (stereo unspecified),Percent Effect,"30.3 µM, […]",54.26%
COCc1cc(N2CCOC(c3ccc(Cl)cc3)C2)ncn1 (stereo unspecified),Percent Effect,"30.3 µM, […]",15.44%
COCc1cc(N2CCOC(c3ccc(F)cc3)C2)ncn1 (stereo unspecified),Percent Effect,"30.3 µM, […]",-18.01%
COCc1ncn(Cc2nc(-c3ccc(OC)cc3F)oc2C)n1,Percent Effect,"30.3 µM, […]",-35.79%
CCCOC1CCCN(Cc2nc(-c3ccc(F)cc3F)oc2C)C1 (stereo unspecified),Percent Effect,"30.3 µM, […]",-16.44%
COc1ccc(-c2nc(CN3CCCC(OC)C3)c(C)o2)c(F)c1 (stereo unspecified),Percent Effect,"30.3 µM, […]",76%
COc1cccc(CN(C(=O)Nc2nncs2)C2CCC(O)CC2)c1 (stereo unspecified),Percent Effect,"30.3 µM, […]",1.528%
O=C1NC2(CCN(C(=O)c3ccnnc3)CC2)CC1c1ccccc1 (stereo unspecified),Percent Effect,"30.3 µM, […]",21.04%
CCCN1CCC(Cc2noc(-c3cccnc3OC)n2)CC1,Percent Effect,"30.3 µM, […]",57.42%
COC(=O)c1cccc(-c2nc(CC3CCN(C)CC3)no2)c1,Percent Effect,"30.3 µM, […]",10.91%
CCCN1CCC(Cc2noc(-c3cc4cccnc4nc3C)n2)CC1,Percent Effect,"30.3 µM, […]",32.81%
CN1CCC(Cc2noc(-c3cccc4c3OCC4)n2)CC1,Percent Effect,"30.3 µM, […]",31.67%
CC(=O)c1ccccc1-c1nc(CC2CCN(C)CC2)no1,Percent Effect,"30.3 µM, […]",87.64%
CCCN1CCC(Cc2noc(-c3ncccc3C)n2)CC1,Percent Effect,"30.3 µM, […]",17.75%
CSCc1noc(CNC(=O)C2CCN(C3CCCCC3)CC2)n1,Percent Effect,"30.3 µM, […]",24%
Cc1noc(C)c1CN(C)c1ncnc2ccccc12,Percent Effect,"30.3 µM, […]",12.67%
CC(Cn1cc(Br)cn1)C(=O)Nc1ccc(Cl)cn1 (stereo unspecified),Percent Effect,"30.3 µM, […]",-88.88%
CC(C)c1nc(C2CCCN(C(=O)CCn3cncn3)C2)no1 (stereo unspecified),Percent Effect,30 µM,13.68%
O=C(Cc1ccc(F)cc1)NCCNc1cc(N2CCCC2)ncn1,Percent Effect,"30.3 µM, […]",-9.653%
CCN1CC(COC(=O)c2cc(Br)ccc2F)CC1=O (stereo unspecified),Percent Effect,"30.3 µM, […]",-7.569%
CCN1CC(COC(=O)c2ccc(N(C)C)cc2F)CC1=O (stereo unspecified),Percent Effect,"30.3 µM, […]",23.8%
CCN1CC(COC(=O)c2ccc(Br)cc2F)CC1=O (stereo unspecified),Percent Effect,"30.3 µM, […]",87.43%
COc1ccccc1CC(=O)N1CCCC1Cn1nc(C)cc1C (stereo unspecified),Percent Effect,"30.3 µM, […]",13.95%
O=C1O[C@@H]2CN(Cc3cccc(O)c3)C[C@@H]2N1CCCN1CCOCC1,Percent Effect,"30.3 µM, […]",8.802%
CCOc1ccc(Cl)c(C(=O)NC)n1,Percent Effect,30 µM,10.53%
O[C@@H]1C[C@@H](c2nc(-c3ccccc3)no2)N(CC2CCCCC2)C1,Percent Effect,"30.3 µM, […]",18.41%
COc1ccnc(CN(C)C(=O)CSc2nnc(N)s2)c1,Percent Effect,"30.3 µM, […]",23.55%
CCn1ccc(CN(C)C(=O)CSc2nnc(N)s2)n1,Percent Effect,"30.3 µM, […]",54.38%
COc1ccc(CN(C)C(=O)CSc2nnc(N)s2)c(OC)c1OC,Percent Effect,"30.3 µM, […]",28.05%
CC(C(=O)N1CCCCC1)N1CCN(c2ncc(Cl)cn2)CC1 (stereo unspecified),Percent Effect,"30.3 µM, […]",6.463%
CS(=O)(=O)C1CCN(S(=O)(=O)c2ccc(F)c(F)c2)CC1,Percent Effect,"30.3 µM, […]",-2.266%
CS(=O)(=O)C1CCN(S(=O)(=O)c2ccc(F)c(F)c2)C1 (stereo unspecified),Percent Effect,"30.3 µM, […]",54.9%
Cc1cc(S(=O)(=O)N2CCC(S(C)(=O)=O)C2)ccc1F (stereo unspecified),Percent Effect,"30.3 µM, […]",24.83%
O=C(NCc1ccccn1)N1CC=C(c2ccccc2)CC1,Percent Effect,"30.3 µM, […]",1.233%
Cc1nc(CN)cc(N2CCC(O)(c3ccc(Cl)cc3)CC2)n1,Percent Effect,"30.3 µM, […]",-13.57%
Cc1nc(C2CCN(C)CC2)cc(N2CCOc3ccc(Cl)cc3C2)n1,Percent Effect,"30.3 µM, […]",85.22%
Cc1nc(CCN)cc(N2CCC(O)(c3ccc(Cl)cc3)CC2)n1,Percent Effect,"30.3 µM, […]",77.75%
Cc1nc(C2CCNCC2)cc(N2CCOc3ccccc3C2)n1,Percent Effect,"30.3 µM, […]",38.29%
Cc1nc(N)nc(N2CCOc3ccc(CO)cc3C2)c1C,Percent Effect,"30.3 µM, […]",-5.312%
Cc1nc(CCN)cc(N2CCOc3ccc(Cl)cc3C2)n1,Percent Effect,"30.3 µM, […]",63.66%
CCN(C)CC(=O)N1CCC(c2cc(N3CCOCC3)nc(C)n2)CC1,Percent Effect,"30.3 µM, […]",-5.475%
Cc1nc(CCN)cc(N2CCC(O)(c3ccccc3)C2)n1 (stereo unspecified),Percent Effect,"30.3 µM, […]",11.63%
COc1ccc(C(=O)N2CCN(c3cc(CCN)nc(C)n3)CC2)cc1,Percent Effect,"30.3 µM, […]",0.4639%
COc1cc2nc(NCCNS(C)(=O)=O)cc(C)c2cc1OC,Percent Effect,"30.3 µM, […]",-28.24%
O=C(O)C(F)(F)F.O=C(O)C(F)(F)F.c1csc(CN2CCCC3(COCCN(Cc4c[nH]nn4)C3)C2)c1 (stereo unspecified),Percent Effect,"30.3 µM, […]",14.23%
Cc1ccccc1C1(C(=O)N2CCOC(C)C2)CCOCC1 (stereo unspecified),Percent Effect,"30.3 µM, […]",-3.571%
Cc1nc(CN(C)C2CCN(Cc3ccc(C(N)=O)cc3)C2)no1 (stereo unspecified),Percent Effect,30 µM,31.74%
Cc1cccc(S(=O)(=O)NC(=O)CN(C)Cc2ccccc2)c1,Percent Effect,"30.3 µM, […]",14.38%
Cc1ccccc1[C@@H]1CN(Cc2ccc(C(F)(F)F)nc2)C[C@H]1C(=O)O,Percent Effect,"30.3 µM, […]",13.27%
Fc1ccc(OCCNC2CCN(Cc3ccncc3)CC2)c(F)c1,Percent Effect,"30.3 µM, […]",39.31%
N#Cc1ccc(NC2CCN(Cc3ccccn3)CC2)c(F)c1,Percent Effect,"30.3 µM, […]",-12.41%
Fc1ccc(OCCNC2CCN(Cc3ccccn3)CC2)c(F)c1,Percent Effect,"30.3 µM, […]",52.55%
CCN1CCN(CC(O)c2ccc(OC(F)(F)F)cc2)CC1 (stereo unspecified),Percent Effect,"30 µM, 30.03 µM",18.61%
O=C1CC2(CCN(C(=O)C3CCCCC3)C2)Nc2ccccc2N1 (stereo unspecified),Percent Effect,"30.3 µM, […]",29.44%
Cc1nc(CO[C@H]2CN(C(=O)c3cnoc3C)[C@@H]3COC[C@H]23)cs1.O=C(O)C(F)(F)F,Percent Effect,"30.3 µM, […]",6.994%
CCOCC(O)CN1CCN(C(=O)c2cc(C)ccc2F)CC1 (stereo unspecified),Percent Effect,30 µM,-8.817%
COCCOCC(=O)NC(C#N)c1cccc(Cl)c1Cl (stereo unspecified),Percent Effect,"30.3 µM, […]",-18.55%
CCOCC1c2c(ncn2C(C)C)CCN1C(=O)C1CC1 (stereo unspecified),Percent Effect,"30.3 µM, […]",23.55%
c1cc(-c2ccc3c(c2)CCC32CCN(c3nncs3)CC2)co1,Percent Effect,"30.3 µM, […]",-6.512%
O=C(O)C(F)(F)F.c1cncc(-c2ccc3c(c2)C2(CC3)CCN(c3nncs3)CC2)c1,Percent Effect,"30 µM, 30.03 µM",47.88%
c1cc(-c2ccc3c(c2)C2(CC3)CCN(c3nncs3)CC2)ccn1,Percent Effect,"30.3 µM, […]",59.16%
Cc1ccc2c(c1)C1(CC2)CCN(c2nncs2)CC1,Percent Effect,"30 µM, 30.03 µM",8.524%
CN(C)CC(=O)N1CCC2(CCc3ccc(-c4ccncc4)cc32)CC1.O=C(O)C(F)(F)F.O=C(O)C(F)(F)F,Percent Effect,"30.3 µM, […]",33.01%
O=C(O)C(F)(F)F.c1cc(-c2ccc3c(c2)CCC32CCN(c3nncs3)CC2)ccn1,Percent Effect,"30.3 µM, […]",73.19%
